# Results: publication PMC7862700, “An all-to-all approach to the identification of sequence-specific readers for epigenetic DNA modifications on cytosine”
# Legend:
# Experiment in all cases: DAPPL (digital affinity profiling via proximity ligation, sequencing); 10 mM Tris-HCl pH 7.5, 50 mM NaCl, 1 mM DTT, 4% glycerol, room temperature, 30 min; GST-TFs on glutathione beads, 16-mer random dsDNA library, 0.1% formaldehyde crosslink after washing; high values mean tight binding
# FLI1 = target: T1, FLI1 (Homo sapiens, UniProt Q01543 1-452); settings: protein: recombinant; tags: N-terminal GST; dsDNA, one strand shown
# T1 sequence: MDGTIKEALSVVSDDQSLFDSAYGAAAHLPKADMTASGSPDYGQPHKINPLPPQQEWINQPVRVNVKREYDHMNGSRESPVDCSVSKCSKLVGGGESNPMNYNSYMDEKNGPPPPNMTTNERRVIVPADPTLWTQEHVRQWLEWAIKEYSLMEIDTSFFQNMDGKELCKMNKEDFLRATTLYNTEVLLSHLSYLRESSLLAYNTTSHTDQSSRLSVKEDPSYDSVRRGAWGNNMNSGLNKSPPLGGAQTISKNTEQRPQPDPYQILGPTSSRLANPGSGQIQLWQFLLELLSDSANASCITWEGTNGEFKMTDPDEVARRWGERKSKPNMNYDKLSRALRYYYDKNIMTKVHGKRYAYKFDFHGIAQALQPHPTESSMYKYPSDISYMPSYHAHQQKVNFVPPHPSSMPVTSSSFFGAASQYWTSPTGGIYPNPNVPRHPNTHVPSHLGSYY
# Method in brief: (§1)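 After expression in yeast as GST fusions, human transcription factors were bound to glutathione beads, DNA-barcoded and mixed with a tag-only sample. The pools were incubated with 200 nmole of a 16-mer random double-stranded DNA library in Tris/NaCl/DTT/glycerol buffer (30 min, room temperature), washed and crosslinked with 0.1% formaldehyde. Proximity ligation with BsaI/T4 ligase ran for 1 h at 37 °C, before PCR amplification and sequencing on an Illumina NextSeq500. Binding signal is a hexamer's read frequency for a factor divided by its frequency for the tag-only sample.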
# ELK1 = target: T2, ELK1 (Homo sapiens, UniProt P19419 1-428); settings: protein: recombinant; tags: N-terminal GST; dsDNA, one strand shown
# T2 sequence: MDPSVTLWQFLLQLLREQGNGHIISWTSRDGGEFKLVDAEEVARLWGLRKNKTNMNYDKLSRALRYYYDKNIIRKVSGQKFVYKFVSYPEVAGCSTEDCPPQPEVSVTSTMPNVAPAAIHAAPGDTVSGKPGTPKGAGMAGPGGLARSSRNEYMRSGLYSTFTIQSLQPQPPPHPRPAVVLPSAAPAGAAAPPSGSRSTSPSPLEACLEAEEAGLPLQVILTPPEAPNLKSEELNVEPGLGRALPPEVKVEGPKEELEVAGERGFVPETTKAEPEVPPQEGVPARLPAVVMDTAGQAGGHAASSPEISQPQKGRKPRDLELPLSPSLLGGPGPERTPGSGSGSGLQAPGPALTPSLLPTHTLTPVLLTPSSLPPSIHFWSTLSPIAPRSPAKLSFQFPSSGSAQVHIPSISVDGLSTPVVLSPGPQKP
# Method in brief: as §1
# GABPA = target: T3, GABPA (Homo sapiens, UniProt Q06546 1-454); settings: protein: recombinant; tags: N-terminal GST; dsDNA, one strand shown
# T3 sequence: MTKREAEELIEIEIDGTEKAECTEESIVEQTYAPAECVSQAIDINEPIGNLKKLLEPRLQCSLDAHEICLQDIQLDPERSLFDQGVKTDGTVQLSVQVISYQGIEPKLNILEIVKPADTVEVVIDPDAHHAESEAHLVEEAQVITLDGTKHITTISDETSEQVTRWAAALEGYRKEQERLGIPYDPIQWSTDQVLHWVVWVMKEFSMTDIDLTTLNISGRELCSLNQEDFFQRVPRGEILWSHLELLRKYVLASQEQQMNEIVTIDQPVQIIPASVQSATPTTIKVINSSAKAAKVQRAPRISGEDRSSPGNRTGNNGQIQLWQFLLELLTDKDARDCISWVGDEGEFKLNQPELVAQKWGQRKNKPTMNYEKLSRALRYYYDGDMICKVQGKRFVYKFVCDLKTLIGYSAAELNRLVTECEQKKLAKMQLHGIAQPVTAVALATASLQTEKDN
# Method in brief: as §1
# ERG = target: T4, ERG (Homo sapiens, UniProt P11308 1-479); settings: protein: recombinant; tags: N-terminal GST; dsDNA, one strand shown
# T4 sequence: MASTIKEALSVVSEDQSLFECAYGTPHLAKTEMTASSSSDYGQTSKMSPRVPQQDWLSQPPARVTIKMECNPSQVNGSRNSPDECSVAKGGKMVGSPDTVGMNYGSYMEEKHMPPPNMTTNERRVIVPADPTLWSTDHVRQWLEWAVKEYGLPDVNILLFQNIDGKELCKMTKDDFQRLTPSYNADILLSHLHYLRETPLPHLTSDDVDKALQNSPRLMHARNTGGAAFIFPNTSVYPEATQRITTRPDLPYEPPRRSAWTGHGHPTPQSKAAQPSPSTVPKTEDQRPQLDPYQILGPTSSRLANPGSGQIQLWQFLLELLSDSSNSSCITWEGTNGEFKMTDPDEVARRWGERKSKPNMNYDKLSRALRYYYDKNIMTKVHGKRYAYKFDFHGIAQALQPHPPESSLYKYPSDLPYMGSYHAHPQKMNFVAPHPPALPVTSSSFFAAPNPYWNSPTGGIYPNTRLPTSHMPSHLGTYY
# Method in brief: as §1
# ELF1 = ELF1 (Homo sapiens, UniProt P32519 1-619); settings: protein: recombinant; tags: N-terminal GST; dsDNA, one strand shown
# Method in brief: as §1
# EHF = target: T5, EHF (Homo sapiens, UniProt Q9NZC4 1-300); settings: protein: recombinant; tags: N-terminal GST; dsDNA, one strand shown
# T5 sequence: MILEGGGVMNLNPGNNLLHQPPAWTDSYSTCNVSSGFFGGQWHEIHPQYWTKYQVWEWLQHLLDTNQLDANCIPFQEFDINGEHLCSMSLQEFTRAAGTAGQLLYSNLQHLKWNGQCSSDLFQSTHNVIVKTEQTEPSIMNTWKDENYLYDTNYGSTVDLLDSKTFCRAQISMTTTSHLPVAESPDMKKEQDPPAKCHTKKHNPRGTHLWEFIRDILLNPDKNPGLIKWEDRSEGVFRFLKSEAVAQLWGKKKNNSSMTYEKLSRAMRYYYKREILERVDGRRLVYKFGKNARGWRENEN
# Method in brief: as §1
# SPI1 = SPI1 (Homo sapiens, UniProt P17947 1-270); settings: protein: recombinant; tags: N-terminal GST; dsDNA, one strand shown
# Method in brief: as §1
# SPIB = SPIB (Homo sapiens, UniProt Q01892 1-262); settings: protein: recombinant; tags: N-terminal GST; dsDNA, one strand shown
# Method in brief: as §1
# ELK3 = target: T6, ELK3 (Homo sapiens, UniProt P41970 1-407); settings: protein: recombinant; tags: N-terminal GST; dsDNA, one strand shown
# T6 sequence: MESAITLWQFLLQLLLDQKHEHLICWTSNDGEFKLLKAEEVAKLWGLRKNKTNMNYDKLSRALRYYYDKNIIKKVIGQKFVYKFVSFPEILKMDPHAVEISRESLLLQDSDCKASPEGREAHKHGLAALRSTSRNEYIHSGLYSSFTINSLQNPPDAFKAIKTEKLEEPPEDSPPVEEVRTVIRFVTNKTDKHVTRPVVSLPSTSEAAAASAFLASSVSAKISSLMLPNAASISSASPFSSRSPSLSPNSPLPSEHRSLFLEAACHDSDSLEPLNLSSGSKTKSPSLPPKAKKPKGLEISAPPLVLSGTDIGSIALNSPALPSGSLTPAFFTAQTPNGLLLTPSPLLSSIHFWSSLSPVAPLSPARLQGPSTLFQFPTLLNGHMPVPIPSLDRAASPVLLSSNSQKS
# Method in brief: as §1
# FEV = target: T7, FEV (Homo sapiens, UniProt Q99581 1-238); settings: protein: recombinant; tags: N-terminal GST; dsDNA, one strand shown
# T7 sequence: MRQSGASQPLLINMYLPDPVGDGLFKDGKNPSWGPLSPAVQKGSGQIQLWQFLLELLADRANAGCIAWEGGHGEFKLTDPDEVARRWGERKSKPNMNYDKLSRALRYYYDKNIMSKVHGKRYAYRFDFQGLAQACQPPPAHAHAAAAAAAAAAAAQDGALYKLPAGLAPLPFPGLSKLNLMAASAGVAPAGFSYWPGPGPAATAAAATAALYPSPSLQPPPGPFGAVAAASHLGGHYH
# Method in brief: as §1
# ETV5 = ETV5 (Homo sapiens, UniProt P41161 1-510); settings: protein: recombinant; tags: N-terminal GST; dsDNA, one strand shown
# Method in brief: as §1
# HSF1 = HSF1 (Homo sapiens, UniProt Q00613 1-529); settings: protein: recombinant; tags: N-terminal GST; chain copies: 3; dsDNA, one strand shown
# Method in brief: as §1
# SPIC = target: T8, SPIC (Homo sapiens, UniProt Q8N5J4 1-248); settings: protein: recombinant; tags: N-terminal GST; dsDNA, one strand shown
# T8 sequence: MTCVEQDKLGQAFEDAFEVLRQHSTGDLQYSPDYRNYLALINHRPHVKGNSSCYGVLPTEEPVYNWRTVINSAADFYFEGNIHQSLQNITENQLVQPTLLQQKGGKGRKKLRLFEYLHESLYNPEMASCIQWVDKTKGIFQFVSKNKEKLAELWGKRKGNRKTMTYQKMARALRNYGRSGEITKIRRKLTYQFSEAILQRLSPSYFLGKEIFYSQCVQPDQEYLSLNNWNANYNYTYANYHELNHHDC
# Method in brief: as §1
# ELF4 = ELF4 (Homo sapiens, UniProt Q99607 1-663); settings: protein: recombinant; tags: N-terminal GST; dsDNA, one strand shown
# Method in brief: as §1
# ELK4 = target: T9, ELK4 (Homo sapiens, UniProt P28324-2 1-405); settings: protein: recombinant; tags: N-terminal GST; dsDNA, one strand shown
# T9 sequence: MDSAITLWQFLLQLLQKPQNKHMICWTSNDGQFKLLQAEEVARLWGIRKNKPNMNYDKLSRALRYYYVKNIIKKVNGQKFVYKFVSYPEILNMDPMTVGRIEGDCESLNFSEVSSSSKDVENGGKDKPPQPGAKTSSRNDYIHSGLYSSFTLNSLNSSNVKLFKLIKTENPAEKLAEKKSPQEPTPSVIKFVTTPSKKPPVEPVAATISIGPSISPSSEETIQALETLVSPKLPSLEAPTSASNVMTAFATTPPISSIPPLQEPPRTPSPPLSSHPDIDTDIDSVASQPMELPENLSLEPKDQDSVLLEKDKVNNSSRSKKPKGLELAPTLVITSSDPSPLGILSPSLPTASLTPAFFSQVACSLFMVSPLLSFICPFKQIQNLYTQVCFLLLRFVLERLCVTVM
# Method in brief: as §1
# ETV2 = target: T10, ETV2 (Homo sapiens, UniProt O00321 1-342); settings: protein: recombinant; tags: N-terminal GST; dsDNA, one strand shown
# T10 sequence: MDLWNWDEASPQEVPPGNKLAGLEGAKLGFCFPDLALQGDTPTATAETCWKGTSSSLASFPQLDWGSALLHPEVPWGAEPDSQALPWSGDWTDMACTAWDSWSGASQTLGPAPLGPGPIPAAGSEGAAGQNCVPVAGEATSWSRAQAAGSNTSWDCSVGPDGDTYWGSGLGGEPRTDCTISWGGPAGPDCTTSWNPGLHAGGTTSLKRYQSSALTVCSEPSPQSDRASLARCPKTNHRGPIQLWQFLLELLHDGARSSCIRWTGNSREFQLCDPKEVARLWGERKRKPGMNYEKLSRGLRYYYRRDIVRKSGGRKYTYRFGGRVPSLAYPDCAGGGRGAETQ
# Method in brief: as §1
# ELF3 = target: T11, ELF3 (Homo sapiens, UniProt P78545 1-371); settings: protein: recombinant; tags: N-terminal GST; dsDNA, one strand shown
# T11 sequence: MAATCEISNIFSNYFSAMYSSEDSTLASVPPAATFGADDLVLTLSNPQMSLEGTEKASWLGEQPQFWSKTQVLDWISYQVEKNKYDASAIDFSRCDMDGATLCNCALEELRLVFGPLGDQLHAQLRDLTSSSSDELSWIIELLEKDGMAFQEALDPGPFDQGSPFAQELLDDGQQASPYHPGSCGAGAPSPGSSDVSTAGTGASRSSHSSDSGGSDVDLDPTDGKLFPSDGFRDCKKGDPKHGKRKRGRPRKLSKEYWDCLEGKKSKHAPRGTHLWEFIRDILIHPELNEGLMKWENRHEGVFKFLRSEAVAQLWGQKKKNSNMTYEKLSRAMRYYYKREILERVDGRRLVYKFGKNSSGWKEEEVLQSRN
# Method in brief: as §1
# CRX = CRX (Homo sapiens, UniProt O43186 1-299); settings: protein: recombinant; tags: N-terminal GST; dsDNA, one strand shown
# Method in brief: as §1
# ETV1 = ETV1 (Homo sapiens, UniProt P50549 1-477); settings: protein: recombinant; tags: N-terminal GST; dsDNA, one strand shown
# Method in brief: as §1
# CRX, sequence (O43186 whole entry): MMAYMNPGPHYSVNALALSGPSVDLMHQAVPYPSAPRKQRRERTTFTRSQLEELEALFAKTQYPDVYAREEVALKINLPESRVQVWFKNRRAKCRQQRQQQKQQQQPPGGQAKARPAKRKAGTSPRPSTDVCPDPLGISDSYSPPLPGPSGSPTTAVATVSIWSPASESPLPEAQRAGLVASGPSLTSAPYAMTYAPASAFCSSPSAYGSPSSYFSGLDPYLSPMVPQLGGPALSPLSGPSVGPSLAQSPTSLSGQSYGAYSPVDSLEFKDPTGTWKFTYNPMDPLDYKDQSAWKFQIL
# ELF4, sequence (Q99607 whole entry): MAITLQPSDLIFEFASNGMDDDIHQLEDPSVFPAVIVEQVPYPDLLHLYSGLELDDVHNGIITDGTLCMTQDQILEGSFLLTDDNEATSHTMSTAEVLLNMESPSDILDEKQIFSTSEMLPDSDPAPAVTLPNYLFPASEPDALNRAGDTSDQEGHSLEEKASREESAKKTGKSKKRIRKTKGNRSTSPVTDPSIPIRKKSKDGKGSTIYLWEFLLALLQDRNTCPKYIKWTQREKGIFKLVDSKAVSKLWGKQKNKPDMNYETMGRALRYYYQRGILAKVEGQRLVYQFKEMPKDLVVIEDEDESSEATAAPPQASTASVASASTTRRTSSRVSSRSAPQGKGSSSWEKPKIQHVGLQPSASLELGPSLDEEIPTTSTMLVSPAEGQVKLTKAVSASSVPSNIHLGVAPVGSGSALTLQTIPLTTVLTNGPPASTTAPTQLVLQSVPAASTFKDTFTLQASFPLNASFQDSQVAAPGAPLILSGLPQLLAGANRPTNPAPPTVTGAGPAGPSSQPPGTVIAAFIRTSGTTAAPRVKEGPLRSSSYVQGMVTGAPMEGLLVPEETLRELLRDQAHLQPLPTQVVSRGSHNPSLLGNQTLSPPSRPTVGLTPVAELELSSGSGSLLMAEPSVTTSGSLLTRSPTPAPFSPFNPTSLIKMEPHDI
# ETV1, sequence (P50549 whole entry): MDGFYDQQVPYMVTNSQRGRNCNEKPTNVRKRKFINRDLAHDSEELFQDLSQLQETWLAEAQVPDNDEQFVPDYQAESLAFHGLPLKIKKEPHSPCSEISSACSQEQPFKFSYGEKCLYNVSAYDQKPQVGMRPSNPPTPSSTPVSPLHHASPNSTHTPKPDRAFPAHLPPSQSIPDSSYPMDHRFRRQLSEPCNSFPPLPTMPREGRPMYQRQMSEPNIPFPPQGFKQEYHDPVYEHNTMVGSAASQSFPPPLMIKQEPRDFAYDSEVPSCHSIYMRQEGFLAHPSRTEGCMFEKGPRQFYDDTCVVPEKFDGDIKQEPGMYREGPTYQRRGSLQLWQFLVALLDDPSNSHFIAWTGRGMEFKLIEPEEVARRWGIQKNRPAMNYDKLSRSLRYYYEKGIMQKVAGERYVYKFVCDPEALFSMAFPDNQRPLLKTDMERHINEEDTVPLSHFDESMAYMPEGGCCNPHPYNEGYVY
# SPIB, sequence (Q01892 whole entry): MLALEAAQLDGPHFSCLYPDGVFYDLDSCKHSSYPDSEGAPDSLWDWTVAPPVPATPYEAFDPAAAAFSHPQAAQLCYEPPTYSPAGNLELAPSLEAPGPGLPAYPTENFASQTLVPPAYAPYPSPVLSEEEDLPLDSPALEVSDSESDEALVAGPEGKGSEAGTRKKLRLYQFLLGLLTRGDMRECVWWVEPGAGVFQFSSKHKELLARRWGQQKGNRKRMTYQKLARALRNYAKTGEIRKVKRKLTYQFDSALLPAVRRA
# ETV5, sequence (P41161 whole entry): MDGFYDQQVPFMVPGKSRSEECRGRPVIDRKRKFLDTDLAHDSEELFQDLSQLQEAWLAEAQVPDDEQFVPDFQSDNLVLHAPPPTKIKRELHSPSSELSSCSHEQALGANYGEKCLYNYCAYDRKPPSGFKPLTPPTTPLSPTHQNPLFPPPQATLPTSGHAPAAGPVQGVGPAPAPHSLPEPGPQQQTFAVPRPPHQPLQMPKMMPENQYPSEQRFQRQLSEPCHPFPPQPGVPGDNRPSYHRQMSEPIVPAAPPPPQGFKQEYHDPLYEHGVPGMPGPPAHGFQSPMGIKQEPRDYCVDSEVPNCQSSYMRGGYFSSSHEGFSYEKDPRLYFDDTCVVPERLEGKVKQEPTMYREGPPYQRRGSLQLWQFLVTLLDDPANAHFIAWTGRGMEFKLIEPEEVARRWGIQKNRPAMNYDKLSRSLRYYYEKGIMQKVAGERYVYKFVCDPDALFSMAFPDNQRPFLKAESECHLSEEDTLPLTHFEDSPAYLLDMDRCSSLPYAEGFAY
# ELF1, sequence (P32519 whole entry): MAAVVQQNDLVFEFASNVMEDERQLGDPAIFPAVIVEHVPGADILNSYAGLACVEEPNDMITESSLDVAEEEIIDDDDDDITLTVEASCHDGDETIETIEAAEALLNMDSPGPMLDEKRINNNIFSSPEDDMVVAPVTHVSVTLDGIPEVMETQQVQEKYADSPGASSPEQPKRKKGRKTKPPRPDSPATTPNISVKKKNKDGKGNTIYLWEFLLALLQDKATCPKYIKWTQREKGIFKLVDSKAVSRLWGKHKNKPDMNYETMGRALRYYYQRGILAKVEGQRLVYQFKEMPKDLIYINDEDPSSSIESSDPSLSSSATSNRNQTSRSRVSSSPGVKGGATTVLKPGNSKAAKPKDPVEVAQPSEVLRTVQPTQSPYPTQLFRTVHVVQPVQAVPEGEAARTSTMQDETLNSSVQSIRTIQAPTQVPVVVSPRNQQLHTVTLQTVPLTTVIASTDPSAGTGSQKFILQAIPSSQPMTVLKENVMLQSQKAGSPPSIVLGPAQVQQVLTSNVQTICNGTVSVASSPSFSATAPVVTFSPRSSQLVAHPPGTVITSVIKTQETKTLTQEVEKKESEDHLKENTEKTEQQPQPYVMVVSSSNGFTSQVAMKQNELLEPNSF
# HSF1, sequence (Q00613 whole entry): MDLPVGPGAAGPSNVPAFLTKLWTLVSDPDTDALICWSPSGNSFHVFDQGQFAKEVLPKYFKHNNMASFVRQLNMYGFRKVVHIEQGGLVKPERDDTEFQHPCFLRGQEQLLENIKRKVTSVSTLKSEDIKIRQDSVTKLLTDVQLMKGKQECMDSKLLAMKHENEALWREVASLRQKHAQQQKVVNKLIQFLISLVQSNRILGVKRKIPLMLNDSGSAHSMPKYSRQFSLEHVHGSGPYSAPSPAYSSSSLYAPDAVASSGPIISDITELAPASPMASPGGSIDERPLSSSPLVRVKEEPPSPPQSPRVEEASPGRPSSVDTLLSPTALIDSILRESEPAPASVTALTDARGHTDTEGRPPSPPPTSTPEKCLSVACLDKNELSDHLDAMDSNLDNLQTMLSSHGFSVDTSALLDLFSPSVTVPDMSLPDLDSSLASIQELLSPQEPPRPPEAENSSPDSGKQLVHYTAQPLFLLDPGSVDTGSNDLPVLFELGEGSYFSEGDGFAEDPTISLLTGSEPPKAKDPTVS
sequence,measurement,setting,value
CCTCTA,binding signal,FLI1,"1.24 fold enrichment (6-mer frequency, TF over GST control)"
same,binding signal,ELK1,"1.48 fold enrichment (6-mer frequency, TF over GST control)"
same,binding signal,GABPA,"1.39 fold enrichment (6-mer frequency, TF over GST control)"
same,binding signal,ERG,"1.32 fold enrichment (6-mer frequency, TF over GST control)"
same,binding signal,ELF1,"1.42 fold enrichment (6-mer frequency, TF over GST control)"
same,binding signal,EHF,"1.31 fold enrichment (6-mer frequency, TF over GST control)"
same,binding signal,SPI1,"1.33 fold enrichment (6-mer frequency, TF over GST control)"
same,binding signal,SPIB,"1.38 fold enrichment (6-mer frequency, TF over GST control)"
same,binding signal,ELK3,"1.32 fold enrichment (6-mer frequency, TF over GST control)"
same,binding signal,FEV,"1.4 fold enrichment (6-mer frequency, TF over GST control)"
same,binding signal,ETV5,"1.27 fold enrichment (6-mer frequency, TF over GST control)"
same,binding signal,HSF1,"1.38 fold enrichment (6-mer frequency, TF over GST control)"
same,binding signal,SPIC,"1.37 fold enrichment (6-mer frequency, TF over GST control)"
same,binding signal,ELF4,"1.35 fold enrichment (6-mer frequency, TF over GST control)"
same,binding signal,ELK4,"1.24 fold enrichment (6-mer frequency, TF over GST control)"
same,binding signal,ETV2,"1.37 fold enrichment (6-mer frequency, TF over GST control)"
same,binding signal,ELF3,"1.43 fold enrichment (6-mer frequency, TF over GST control)"
same,binding signal,CRX,"1.45 fold enrichment (6-mer frequency, TF over GST control)"
same,binding signal,ETV1,"1.28 fold enrichment (6-mer frequency, TF over GST control)"
